In PubChem BioAssay AID605 (National Center for Advancing Translational Sciences (NCATS), 2007):
The campaign covered roughly 71,000 compounds. About 35 (0.05%) were called active. Calls come from the whole dose curve; as a rule, active = well fitted curve in the direction sought with a large enough effect; inconclusive = small, poorly fitted or top-dose-only effect, or effect the other way; inactive = flat fitted curve, though single readings scatter. A selection follows.

Biological target: tRNA threonylcarbamoyladenosine biosynthesis protein TsaE (Escherichia coli (strain K12)) (UniProt P0AF67)
Assay: qHTS Assay for Inhibitors of YjeE
Conditions: purified YjeE enzyme, qHTS inhibition assay
Description: NIH Molecular Libraries Screening Centers Network [MLSCN]
NIH Chemical Genomics Center [NCGC]
Assay Provider: Eric Brown, McMaster University
YjeE is an essential E.coli protein of unknown function that binds adenosine diphosphate (ADP). A complex of YjeE and BODIPY Texas Red-labeled ADP probe (Invitrogen, catalog number A22359) is incubated with library members. Inhibitors of YjeE-ADP binding are detected by a decrease in the fluorescence polarization (FP) of the fluorophore. Purified YjeE was supplied by Chand Mangat and Eric Brown, McMaster University.
NCGC Assay Protocol Summary:
2 uM probe/10 uM YjeE in columns 1, 2, 5-48. Titration of ADP control (from 40 mM, then 1:2) pin-transferred to top half of column 2. Column 1 and bottom half of column 2 are neutral.
Two and a half uL of reagents were dispensed to 1536-well Greiner black plates. Compounds and controls (20 nL) were transferred via Kalypsys PinTool. The plates were incubated for 15 min at room temperature, and then read on ViewLux (Perkin-Elmer) High-throughput CCD imager using BODIPY polarization filter set and 30 seconds exposure time. During dispense, reagent bottle was kept submerged into 4 deg C water bath and all liquid lines were covered with aluminum foil to minimize probe and protein degradation.
Keywords: NIH Roadmap, MLSCN, MLI, MLSMR, qHTS, NCGC, YjeE

outcome, inactive:
CCc1ccc(Nc2ncc3c(n2)CC(c2ccco2)CC3=O)cc1 (stereo not given)
COc1ccc(CN(C(=O)c2cccs2)c2nccs2)cc1OC
Cc1ccc(C(=O)CS(C)(=O)=O)cc1
CC(C)C(=O)N1CCN(CCN=CC2=C(O)CC(c3ccco3)CC2=O)CC1 (stereo not given)
COc1cccc(N2CCN(C(=O)C3CCCN(S(=O)(=O)c4cnc[nH]4)C3)CC2)c1 (stereo not given)
O=C(Nc1c(C(=O)N2CCCCC2)cnn1-c1ccccc1)c1ccco1
COc1ncc2nc(-c3ccc(Cl)cc3)c(=O)n(-c3ccccc3)c2n1
COc1cc2[nH]c(=S)n(Cc3ccc(C)o3)c(=O)c2cc1OC
CCC(C)(C)N=C(NC#N)Nc1cccnc1
C[C@@H](Nc1nc(-c2ccccc2)nc2c1oc1ccccc12)C(=O)O
Cc1ccc(N(CC(O)CN2CCCC2)S(=O)(=O)c2ccccc2)cc1 (stereo not given)
COc1ccc(N2C(=O)CC(N3CCC(C(N)=O)CC3)C2=O)cc1 (stereo not given)
CCCCCCn1c(CN2CCCC(C)C2)nc2c1c(=O)n(C)c(=O)n2C (stereo not given)
O=NO
Cc1ccc(S(=O)(=O)NC(=O)NN2C[C@H]3CCC[C@@H]3C2)cc1
CCCn1c(=O)c(-c2ccccc2)c(O)c2ccccc21
CC(C)CC1(C(=O)NCc2ccccn2)C=CCN1C(=O)c1ccccc1 (stereo not given)
COCCOC(=O)C1=C(C)Nc2nc(C)nn2C1c1ccccc1 (stereo not given)
CCCC(=O)Nc1nnc(CC(=O)OCC)s1
O=C(O)[C@@H](S)[C@H](S)C(=O)O
